Only some compounds are listed: those with a hit (about 7.3% of all), similar ones and a draw of the others.
Vaccinia mCherry: inhibitors of vaccinia virus infection (mCherry reporter signal). 0.63% of 310,000 active. Potency, µM (titrated, usually from 36.5 µM), usual class: inhibitors. Vaccinia virus mCherry reporter infection, fluorescence; calls by dose curve; tested in A549 cells; note: nearly all actives have a fitted effect of over 35% in size
FMDV antiviral: antivirals against foot and mouth disease virus | FMDV antiviral cell-based qHTS | 1.2% of 410,000 active | Potency, µM (top dose mostly 57.9 µM), usual class: inhibitors | AID 1159524; calls by dose curve; tested in HEK293T cells; note: read-out not given here; nearly all actives have a fitted effect of over 45% in size
HCV inh: inhibitors of hepatitis C virus infection. Huh7.5.1 HCVcc-Cre infection, luciferase reporter, 44 h. Potency, µM (titrated, usually from 41.8 µM), usual class: inhibitors. 3.4% of 340,000 active; active = well fitted inhibition curve with a large enough effect; inconclusive = small, poorly fitted or top-dose-only effect, or another doubt; inactive = no such curve, though single readings can be large or run the other way
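After 44 h co-culture of compound, cells and HCVcc-Cre (~0.5 moi), substrate is added for 15 min at room temperature and luciferase measured over 15 sec. Cells were seeded at 1,000/well and pre-cultured 4 h.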
VACV Venus inh: inhibitors of vaccinia virus (Venus reporter) | 0.46% of 330,000 active | Vaccinia virus Venus reporter expression, fluorescence | Potency, µM (series often up to 36.5 µM), actives largely listed as inhibitors | AID 720580; calls by dose curve; tested in A549 cells; note: nearly all actives have a fitted effect of over 30% in size
HCMV inh: inhibitors of human cytomegalovirus; HFF cells, HCMV-luciferase reporter, 72 h; active compounds read low; activity change, negative = inhibition, % at 57.5 µM; 4.5% of 410,000 active; in the data active = activity change below about -60%; inconclusive = no clear call, values can overlap the other calls; inactive = above about -39%
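Screen run at 2 compound doses on HFFs infected with reporter HCMV, MOI 1 PFU/cell. Luciferase activity from cell lysates at 72 h post infection gave inhibition relative to buffer-only and Salinomycin wells.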
Hits are given with their value; n = inactive; u = inconclusive; x = not tested or not shown; ! = repeats disagree; [ ] = remark or other dose.

SMILES	Vaccinia mCherry	FMDV antiviral	HCV inh	VACV Venus inh	HCMV inh
COC(=O)C1=C(c2ccc(OCc3ccccc3)cc2)C[C@@H]2CC[C@H]1N2C(=O)NCc1cccc(C(F)(F)F)c1	n	n	13µM	u	n
COc1ccc(NC(=O)c2ccc(NC(=O)CCS(=O)(=O)c3cccs3)cc2)cc1Cl	n	n	x	n	n
CC(C)(C)c1ccc(S(=O)(=O)N2CCN(Cc3noc(CCC(=O)N4CCCCC4)n3)CC2)cc1	n	n	x	n	n
COc1ccccc1CNC(=O)CN1C(=O)CSc2c1c(C)nn2-c1ccccc1	n	n	x	n	n
Cc1ccccc1Nc1ncnc2c1cnn2-c1ccccc1	n	n	11.2µM	n	n
CNc1c(NS(=O)(=O)c2ccc(OC)c(Cl)c2)c(=O)oc2ccccc12	n	n	n	n	n
CCN(CC)S(=O)(=O)c1cccc(-n2c(O)c(C=Nc3ccccc3C(=O)O)c3ccccc3c2=O)c1	u	n	u	n	-79
CN(CC(=O)Nc1ccc(Cl)c(C(F)(F)F)c1)C(=O)C1CCC1	n	n	u	n	n
CN(CC(=O)Nc1ccc(Cl)c(C(F)(F)F)c1)C(=O)C1CCN(C(=O)c2ccc(Cl)cc2)CC1	x	n	11µM	x	n
COC(=O)C1=C(c2ccc(F)cc2OCc2ccccc2)C[C@@H]2CC[C@H]1N2C(=O)NCc1ccccc1	n	n	n	n	n
CCCn1c(=O)c(C(=O)NCc2ccncc2)c(O)c2ccccc21	x	n	n	n	n
Cc1nnc(N2CCC(C(=O)NCCc3ccccc3)CC2)c2nn(-c3ccc(Cl)cc3)c(C)c12	u	n	x	u	n
Cc1ccc(-c2nnc(Sc3nc4ccccc4o3)c3ccccc23)cc1	10µM	n	u	10µM	n
CN(CC(=O)Nc1cccc(F)c1)C(=O)/C=C/c1ccc(S(=O)(=O)N2CCCCCC2)cc1	u	n	n	u	n
C[C@@H]1CN([C@H](C)CO)S(=O)(=O)c2ccc(C#Cc3ccccc3)cc2O[C@H]1CN(C)C(=O)Nc1ccc2c(c1)OCO2	n	n	x	n	-87
COc1ccc(NC(=O)Cn2c(=O)n(Cc3ccco3)c(=O)c3cc(OC)c(OC)cc32)cc1	n	n	x	n	-97
CCc1ccccc1S(=O)(=O)Cc1ccc(C(=O)NCCc2ccc(Cl)cc2)o1	n	u	x	n	n
COc1ccc(CN(C(=O)c2ccc(C)cc2)c2cccc(N)c2)cc1	n	n	n	n	n
COc1cc(CCC(=O)Nc2ccc(S(=O)(=O)N3CCCC3)cc2)cc(OC)c1OC	x	n	u	x	n
CC(Sc1nncn1C)C(=O)Nc1ccc(N2CCCCC2)cc1 (centres undefined)	x	n	n	x	n
O=C(c1ccc2c(c1)OCO2)C1CCCN(Cc2ccc(F)c(F)c2)C1 (centres undefined)	n	n	n	n	n
CCOC(=O)N1CCN(C(=O)C2CCCN(S(=O)(=O)c3ccc(C)cc3)C2)CC1 (centres undefined)	x	n	n	x	-61
COc1ccc(OC)c(NC(=O)N(C)CCc2c(C)nn(C)c2C)c1	n	n	x	n	n
COc1ccc(C(=O)N(Cc2ccccc2)c2cccc(C)c2)cc1	x	n	n	x	-60.2
CCOC(=O)Nc1ccc2c(c1)N(C(=O)CCN(C)C)c1ccccc1S2	x	u	12.6µM	x	n
SMILES	Vaccinia mCherry	FMDV antiviral	HCV inh	VACV Venus inh	HCMV inh
Cc1oncc1C(=O)Nc1ccc(C(F)(F)F)cc1	n	n	n[8.37 µM]	n	-69.2
Cc1ccc(S(=O)(=O)N2CCN(C(=O)C3COc4ccccc4O3)CC2)cc1C (centres undefined)	n	n	x	n	n
Cc1ccccc1-c1nc(C(=O)NCC2CCCO2)cc2c1[nH]c1ccccc12 (centres undefined)	u	u	u	n	n
Clc1ccc(-c2nnc(Sc3nc4ccccc4o3)c3ccccc23)cc1	14µM	x	n	u	-82
CCc1cc2c(=O)c(-c3ccc4c(c3)OCCO4)coc2cc1OS(C)(=O)=O	u	n	11µM	u	u
O=C(O)[C@@H]1C[C@H]1[C@@H](NP(=O)(c1ccccc1)c1ccccc1)c1ccccc1	n	n	n[8.37 µM]	n	-99.4
NC(=O)c1sc2nc3c(c(-c4ccco4)c2c1N)CCC3	u	x	22.4µM	u	-73.3
COC(=O)C1=C(c2ccc(F)cc2OCc2ccccc2)C[C@@H]2CC[C@H]1N2C(=O)NCc1ccc2c(c1)OCO2	n	n	10µM	u	n
Cc1cc(C)c(S(=O)(=O)N2CCN(C(=O)C3COc4ccccc4O3)CC2)c(C)c1 (centres undefined)	x	n	11µM	x	n
Cc1cc(C)c(NC(=O)CCc2c(C)noc2C)c(C)c1	n	n	n	n	u
COc1ccc(CCC(=O)Nc2ccc(OC)c(S(=O)(=O)N3CCCCC3)c2)cc1OC	x	u	10µM	x	n
Cc1ccc(S(=O)(=O)N2CCCC(C(=O)N(Cc3cccs3)C3CC3)C2)cc1 (centres undefined)	u	u	16µM	n	n
O=C(COc1ccc(S(=O)(=O)N2CCCCC2)cc1)N1CCOCC1	n	n	n	n	n
CC(CNc1ccccc1O)C(=O)O (centres undefined)	4.47µM	n	n	89.1µM	u
CC(=O)c1cccc(NS(=O)(=O)c2ccc(NC(=O)N3CCCCC3)cc2)c1	n	u	u	n	-70.8
O=S(=O)(c1ccc(Oc2ccc(Br)cc2)cc1)N1CCOCC1	x	u	u	u	-72.7
O=C1CC(Sc2nnnn2-c2ccccc2)C(=O)N1c1cccc(Cl)c1 (centres undefined)	x	n	u	n	-61.8
CCCN1C(=O)c2[nH]nc(-c3ccccc3O)c2C1c1ccc(OCc2ccccc2)c(OCC)c1 (centres undefined)	n	n	x	n	u
Cc1sc2ncnc(N3CCC(C(=O)N(C)CC(=O)Nc4cccc(F)c4)CC3)c2c1C	u	18µM	x	u	-88
O=C(Nc1ccc(F)cc1F)NC1CCN(Cc2c(F)cccc2Cl)CC1	n	u	n	n	-68
Cc1sc2ncn(CC(=O)N3CCN(c4ccc(Cl)cc4)CC3)c(=O)c2c1S(=O)(=O)N1CCN(c2ncccn2)CC1	u	u	x	n	n
COc1ccccc1CNc1cc(-c2cccc(C#N)c2)ncn1	x	n	x	x	x
CCCOc1ccccc1C1CC(=O)NC2=C1C(=O)CCC2 (centres undefined)	x	n	u	n	n
O=c1c2sc3ccccc3c2n(Cc2ccc(Cl)cc2)c(=O)n1Cc1ccco1	n	n	x	n	n
COC(=O)[C@@]1(Sc2ccc(OC)cc2)CC(=O)N(c2ccc(OC(C)C)cc2CO)[C@@H]1c1ccc(OC(C)C)c(OC)c1	x	x	x	x	n
CCOC(=O)N1CCN(C(=O)C2CCN(S(=O)(=O)c3c(C)cc(C)cc3C)CC2)CC1	x	n	n	x	-107
Cc1ccc(NC(=O)C(Cc2c[nH]c3ccccc23)NC(=O)OCC(C)C)cc1 (centres undefined)	n	n	x	n	n
COC(=O)C1=C(c2cccc(OCc3ccccc3)c2)C[C@@H]2CC[C@H]1N2C(=O)NC1CCN(Cc2ccccc2)CC1	n	u	10µM	u	n
